Counter-ions that a name gives are not always drawn. Like-named read-outs stand apart in the source and are kept apart here.

This is an account of results in article PMC6792352, “Limited Chemical Structural Diversity Found to Modulate Thyroid Hormone Receptor in the Tox21 Chemical Library” (Environmental Health Perspectives, 2019).

The subject of the test is thyroid hormone receptor (endogenous TRα and TRβ). On the set-up: species or system GH3-TRE-Luc (rat pituitary); GH3-TRE-Luc luciferase reporter, antagonist mode against 1 nM T3, loss of signal, qHTS.
Setting [1] is: read-out: Average AC50 (uM) GH3-TRE-Antag, antagonist mode, 1 nM T3, no GH3 cytotoxicity hit.
The mark [2] stands for this setting: read-out: Average AC50 (uM) GH3-TRE-Antag, antagonist mode, 1 nM T3, no GH3 cytotoxicity hit, Average AC50 (uM) GH3-TRE-Antag, 24 h.

`CCN(CC)CCNC(C(=O)OCCC(C)C)c1ccccc1` (centres unmarked) [Camylofin]: under setting [1], the half-maximal activity concentration (AC50) is above 50 µM.
Same read-out and setting: for `CC(C)C(C(=O)OC(C#N)c1cccc(Oc2ccccc2)c1)c1ccc(Cl)cc1` (centres unmarked) [Fenvalerate] the value was 37.1 µM; for `CC(C)c1cccc(C(C)C)c1O` [Propofol], above 50 µM; for `O=C(O)C1=NN(c2ccc(S(=O)(=O)O)cc2)C(=O)C1N=Nc1ccc(S(=O)(=O)O)cc1` (centres unmarked) [FD&C Yellow 5], 6.01e-06 µM.
As for `Cc1cc(Nc2ccccc2C(=O)O)ccc1Cl` [2-[(4-Chloro-3-methylphenyl)amino]benzoic acid], the half-maximal activity concentration (AC50) under setting [1] is 16.1 µM.
On to `O=C(O)C[C@H](O)C[C@H](O)/C=C/c1c(C2CC2)nc2ccccc2c1-c1ccc(F)cc1` [Pitavastatin calcium], for which, under setting [1], the AC50 is 46.3 µM.
On to `CCCCCCn1cc[n+](C)c1` [1-Hexyl-3-methylimidazolium chloride], for which the concentration at half-maximal activity (AC50) under setting [2] came to 65.3 µM.
`Nc1ccc2c3c(cccc13)-c1ccccc1-2` [3-Aminofluoranthene]: the AC50 under setting [1] turned out to be 40.9 µM.
The same measure, in the same setting: the same measure for `c1ccc2c(c1)Oc1ccccc1S2` [Phenoxathiin]: above 90 µM; for `CCN(CC)C(=O)N[C@H]1C[C@@H]2c3cccc4[nH]cc(c34)C[C@H]2N(C)C1` [Terguride]: 22.1 µM; for `C#C[C@]1(O)CC[C@H]2[C@@H]3CCc4cc(O)ccc4[C@H]3CC[C@@]21C` [17alpha-Ethinylestradiol]: 16.2 µM.
With `CC1=C(C)S(=O)(=O)CCS1(=O)=O` [Dimethipin], the AC50 under setting [1] worked out at 86.8 µM.
`CC(C)n1c(/C=C/[C@H](O)C[C@H](O)CC(=O)O)c(-c2ccc(F)cc2)c2ccccc21` [Fluvastatin sodium]: under setting [2], the AC50 was 39.3 µM.
For the compound `C[C@]12CC[C@@H]3c4ccc(O)cc4CC[C@H]3[C@@H]1C[C@@H](O)[C@@H]2O` [Estriol], the AC50 under setting [1] was above 50 µM.
As to `O=C(c1ccc(O)cc1O)c1ccc(O)cc1O` [2,2',4,4'-Tetrahydroxybenzophenone], the AC50 under setting [1] stood at 39.2 µM.
Regarding `CCOc1cc([N+](=O)[O-])c(OCC)cc1N1CCOCC1` [4-(2,5-Diethoxy-4-nitrophenyl)morpholine], the concentration at half-maximal activity (AC50) under setting [1] was 28.4 µM.
On the same count and under the same terms, for `Cc1ccc(Nc2nccc(N(C)c3ccc4c(C)n(C)nc4c3)n2)cc1S(N)(=O)=O` [Pazopanib] the value was 14 µM.
On the same count and under the same terms, for `CC(C)OC(=S)S` [Proxan-sodium] the value was above 90 µM; for `CCCOC(=O)c1ccc(N)cc1` [Risocaine], 44.3 µM; for `OC(CN1CCC(Cc2ccc(F)cc2)CC1)c1ccc(Cl)cc1` (centres unmarked) [Eliprodil], 19.5 µM.
As for `CCCCCCCCCCCCOS(=O)(=O)O` [Ammonium dodecyl sulfate], the AC50 under setting [2] is 80.2 µM.
Turning to `CCOC1O[C@H]([C@@H](COCc2ccccc2)OCc2ccccc2)[C@H](OCc2ccccc2)[C@H]1O` (some centres unmarked) [Tribenoside], under setting [1], the half-maximal activity concentration (AC50) came out at 11.1 µM.
For `CC(C)c1c(C(=O)Nc2ccccc2)c(-c2ccccc2)c(-c2ccc(F)cc2)n1CC[C@@H](O)C[C@@H](O)CC(=O)O` [Atorvastatin calcium], the AC50 under setting [2] is 14.2 µM.
As to `C[C@]12CC[C@H]3[C@@H](CC[C@@]45O[C@@H]4C(O)=C(C#N)C[C@]35C)[C@@H]1CC[C@@H]2O` [Trilostane], the AC50 under setting [1] was above 50 µM.
Same read-out and setting: the same measure for `Nc1ccc2cc3ccccc3cc2c1` [2-Aminoanthracene]: 3.18 µM.
Still for that read-out and setting: for `O=C(/C=C/C=C/c1ccc2c(c1)OCO2)N1CCCCC1` [Piperine] the value was 73.5 µM.

One may read the AC50 as the concentration at which the activity in the assay is half-maximal.
